# Screens deposited in PubChem BioAssay by National Center for Advancing Translational Sciences (NCATS).
# TRPV1 PAM – enhances activation of the human vanilloid receptor TRPV1 | Q8NER1 | TRPV1-expressing cells, Fluo-8 calcium influx, capsaicin EC20 potentiation | potentiation, % at 8.33 µM | hit rate 0.02% among 320,000; in the data active means potentiation above about 80%; inconclusive means between about 30% and that limit; further: 0% is about no effect
#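 Cells expressing TRPV1 were dye-loaded with Fluo-8 and read kinetically: 10 s baseline, 3 min after compound (agonist portion), then 2 min after EC20 capsaicin (allosteric enhancer portion). Calcium-bound dye fluorescence at 480/520 nm.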
# hERG WT inh – blocks the wildtype human KCNH2 potassium channel; activity change, % at 1.84 µM; U2OS, BacMam KCNH2, thallium flux FluxOr; stronger effect = lower value; Q12809; hit rate 0.37% among 340,000;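 active means maximum activity change below -70%; inconclusive means maximum activity change between -70% and -50%; inactive means maximum activity change above -50%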; further: on the % scale 0 is the no-effect control and ±100 the full control effect
#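 U2OS cells transduced with wild-type KCNH2 virus are loaded with FluxOr dye for 45 min, and thallium flux is measured in kinetic reads before and after stimulation buffer. Rate constants are normalized to DMSO controls.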
# KCNH2 3.1 block – inhibitors of human KCNH2 3.1 potassium channel isoform | hit rate 0.95% among 340,000 | AID 720553 | activity change, % (tested at about 1.8 µM) | U2OS KCNH2 3.1, thallium flux FluxOr; stronger effect = lower value;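 active means maximum activity change below -70%; inconclusive means maximum activity change from -70% to -50%; inactive means maximum activity change above -50%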;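 further: thallium influx rate constant from kinetic fluorescence after stimulation buffer; on the % scale 0 is the no-effect control and ±100 the full control effect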
#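 Virally transduced U2OS (3.1 isoform, 4 h infection in dark at RT) → overnight 37 C → FluxOr + Red40 in HBSS/HEPES, 45 min → stimulation buffer, 2 min kinetic read → rate constant vs DMSO controls.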
# TRPV1 ag – human TRPV1 agonism. Q8NER1. TRPV1-expressing cells, Fluo-8 calcium influx, agonist mode. activation, % at 8.33 µM. hit rate 0.19% among 320,000; in the data active means activation above about 80%; inconclusive means between about 30% and that limit; further: 0% is about no effect
#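 TRPV1-expressing cells were cultured overnight at 35.5C and loaded with Fluo-8 calcium dye for 40 to 90 min at room temperature. After a 10 s baseline, compound was added and calcium influx was read kinetically for 3 min (ex 480/em 520 nm).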
# MBNL1 CUG block – MBNL1-poly(CUG) RNA binding inhibition | AID 2675 | TR-FRET MBNL1-His/biotin-(CUG)12 binding, 665/545 ratio | Potency, µM (top dose mostly 57.5 µM), without a hit: top-dose activity change, negative = inhibition, hits mostly inhibitors | hit rate 0.036% among 280,000 | Q9NR56; active means well fitted inhibition curve with a large enough effect in the signal ratio, with a control signal flat, not every such curve was filed as active; inconclusive means small, poorly fitted or top-dose-only effect, or effect the other way, or a change in a side signal; inactive means no such curve, though single readings can be large or run the other way; the % refers to the signal ratio; further: potency means the concentration at half of the fitted maximal effect; on the % scale 0 is the no-effect control and ±100 the full control effect
# Target sequence (Q9NR56 whole entry, looked up): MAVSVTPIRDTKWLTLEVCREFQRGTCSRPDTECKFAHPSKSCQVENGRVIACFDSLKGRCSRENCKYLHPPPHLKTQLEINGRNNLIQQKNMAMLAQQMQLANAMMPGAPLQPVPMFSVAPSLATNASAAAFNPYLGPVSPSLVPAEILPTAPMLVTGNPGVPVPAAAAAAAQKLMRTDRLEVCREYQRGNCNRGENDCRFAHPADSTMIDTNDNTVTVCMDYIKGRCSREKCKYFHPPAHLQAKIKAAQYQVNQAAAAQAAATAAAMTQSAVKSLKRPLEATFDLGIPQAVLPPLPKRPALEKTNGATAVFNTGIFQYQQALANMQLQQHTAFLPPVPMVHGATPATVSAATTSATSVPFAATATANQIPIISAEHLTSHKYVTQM
#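 TR-FRET readout: Ex 340 nm, 665/545 nm emission ratio, normalized to buffer-only (basal) and MBNL1-(CUG)12 controls. Complex of MBNL1-His with Biotin-(CUG)12, compounds 92 nM–58 uM, incubated 60 min at room temperature.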
# An asterisk follows results filed as active; ? = inconclusive; . = not tested or not shown. Hits are enriched below; roughly 1.3% of the tested compounds scored in any of these assays.
SMILES,TRPV1 PAM,hERG WT inh,KCNH2 3.1 block,TRPV1 ag,MBNL1 CUG block
CC(N=Cc1cc([N+](=O)[O-])ccc1O)c1ccccc1 (configuration not stated),7,-170*,1,0,?
COc1ccc(Br)cc1/C=N/n1c(-c2ccccc2)n[nH]c1=S,80*,4,-8,-6,-8%
NC(=O)C1CC(=O)N(c2ccc(OCC(=O)Nc3ccc(F)cc3)cc2)C1 (configuration not stated),-3,-1,-2,0,.
COC(=O)c1cc(C(=O)c2cc(Cl)ccc2O)coc1=N,17,-172*,-5,-2,0%
CN(C)CCCNC(=O)/C(=C\C=C\c1ccccc1)NC(=O)c1ccc([N+](=O)[O-])cc1,2,-72*,-99*,1,?
Cc1ccc(C(C)(C)NC(=O)C2CCC(=O)N(CC3CCCCC3)C2)cc1 (configuration not stated),-3,2,2,2,-1%
CCOC(=O)C1(CCOc2ccccc2)CCN(Cc2ccc(O)cc2)CC1,-5,-21,-84*,16,-17%
Cn1cnc(C(=O)NCc2ccc(CNC(=O)OC(C)(C)C)cc2)c1C(=O)NCc1ccc(CNC(=O)OC(C)(C)C)cc1,.,-3,-115*,.,.
NC(=O)c1cccc(C(N)=O)n1,-5,7,4,1,2%
CCc1ccc(NC(=O)Nc2ccc3c(c2)N(C)C(=O)CS3)cc1,-7,-7,10,88*,-7%
CCOC(=O)c1c(C)c[nH]c1C,9,2,-85*,0,1%
COC(=O)c1ccc(OCC(O)CNCC(c2ccc(OC)cc2)N(C)C)c(OC)c1 (configuration not stated),9,15,1,-2,-4%
COc1ccc(C(=O)NNC(=O)c2ccc(F)c(S(=O)(=O)N3CCOCC3)c2)cc1,.,-4,-3,.,.
O=C(Nc1ccc(Cl)cc1)c1cc2c(cc1O)[nH]c1ccccc12,-15,-8,3,4,-1%
Cc1cc(S(=O)(=O)N2CCOCC2)ccc1OCC(=O)N1CCCC1,2,4,-6,1,1%
CN(C)S(=O)(=O)c1cccc(NC(=O)CCc2nc3cc(S(=O)(=O)N4CCOCC4)ccc3n2C)c1,-3,3,6,1,.
COc1ccc(-c2nc(-c3ccc(NC(=O)c4ccncc4)cc3)no2)cc1OC,7,-8,-6,-1,4%
CCN(CC)CCN(C(=O)/C=C/c1cccs1)c1nc2ccc(Cl)cc2s1,-8,-149*,-100*,-1,13%
O=C(CCCc1ccccc1)N1CCN(C2CCCCC2)CC1,-14,5,16,22,-8%
CCN(CC)C(=O)Cn1c(=O)c2ccccc2n2c(=S)sc(-c3cccc(C)c3)c12,-2,2,11,0,7%
Cc1cc(C(=O)N/N=C/c2cccc(OC(=O)c3cccc(Br)c3)c2)n[nH]1,27,-151*,-191*,1,-3%
CC(C)(C)C(C(=O)n1cccc1C#N)c1ccccc1 (configuration not stated),1,-8,22,4,.
COc1ccccc1C(=O)N/C(=C\c1cn(C)c2ccccc12)C(=O)NCCCN1CCOCC1,11,-33,-7,-1,?
CCOC(=O)CNC(=O)C1(NC(=O)CNC(=O)OCc2ccccc2)CCCC1,.,5,-2,.,.
CCC(Oc1ccccc1)C(=O)N1CCC(C(N)=O)CC1 (configuration not stated),.,-109*,-2,.,-6%
SMILES,TRPV1 PAM,hERG WT inh,KCNH2 3.1 block,TRPV1 ag,MBNL1 CUG block
CN1CCC(OC(c2ccccc2)c2ccccc2)CC1,7,29,-19,1,-15%
O=C(NCc1ccccc1)c1onc(CSc2ccc(F)cc2)c1C(=O)NCCCN1CCOCC1,21,?,-81*,5,15%
CCn1ncc(CN2CCC(C(=O)Nc3cccc(-c4cccc(F)c4)c3)CC2)c1C,?,-117*,-97*,0,0%
CCOC(=O)c1c(NC(=O)c2nn(CC)cc2Br)sc(C)c1C,-6,6,-72*,12,10%
COc1ccc(S(=O)(=O)NCC(=O)N(CC(=O)NCC2CCCO2)c2c(C)cccc2C)cc1 (configuration not stated),0,2,-74*,-1,5%
Cc1ccc(NC(=O)N2CCC(C(=O)c3ccc(F)cc3)CC2)cc1,8,1,16,?,-2%
COC(=O)C(NC(=O)c1cccnc1Cl)C(C)C (configuration not stated),6,-120*,8,-1,-9%
CSc1ccc(CN2CCC(n3nccc3NC(=O)c3ccccc3C)CC2)cc1,26,-126*,-123*,-3,2%
Cc1cccc(N2CCN(CC(=O)NCc3ccccc3)CC2)c1C,6,12,-8,?,-10%
CCOC(=O)C1(CCOc2ccccc2)CCN(Cc2cc(OC)c(O)c(OC)c2)CC1,-19,-22,-77*,-1,-6%
CCc1c(C(=O)O)[nH]c2ccc(Br)cc12,.,4,-3,.,-11%
CC(=O)Nc1ccc(S(=O)(=O)N2CCC(c3nnc(-c4ccc(C)cc4)o3)CC2)cc1,6,9,-137*,-3,-4%
O=C1c2ccc([N+](=O)[O-])cc2C(=O)N1Cc1cccnc1,21,-13,-31,9,?
C=CCOc1ccccc1C1C2=C(CC(C)(C)CC2=O)Nc2c1c(=O)n(C)c(=O)n2C (configuration not stated),0,1,-178*,-2,0%
COc1ccc2c(CN3CCN(Cc4ccccc4)CC3)cc(=O)oc2c1,.,-79*,-108*,.,.
Cc1cc(NC(=O)CCN2CCC(C)CC2)ccc1Br,-2,65,-25,0,8%
COc1ccc(CN2CCN(Cc3cccc(Oc4ccccc4)c3)CC2)c(OC)c1OC,9,?,-73*,0,-3%
O=C(NC1CCCC1)C1CCCN1C(=O)Nc1ccccc1 (configuration not stated),15,15,-87*,-2,-2%
OC1(c2ccc(Br)cc2)CCN(Cc2cccc(Br)c2)CC1,-9,26,-76*,2,-1%
CCc1ncc(CN2CCCCC2C(=O)Nc2ccc(Oc3ccccc3)nc2)cn1 (configuration not stated),5,-8,-22,1,-3%
Cc1ccc(C(=O)N/C(=C\c2ccccc2)C(=O)NCCCn2ccnc2)cc1,6,-125*,-105*,-1,3%
